The source of these data is PubChem BioAssay.

Test [1] deals with Cell division control protein 42 homolog (Homo sapiens) (UniProt P60953). The test can be described thus: inhibition of fluorescent GTP binding to constitutively active Cdc42 – biochemical, multiplex bead flow cytometry, Bodipy-FL-GTP, dose response (AID 1333;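 active = fitted half-maximal concentration within the tested dose range, moderate curve steepness, a statistically real signal drop, and little compound fluorescence or tag-binding interference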).
Sequence of Cell division control protein 42 homolog (Homo sapiens) (P60953 whole entry, looked up): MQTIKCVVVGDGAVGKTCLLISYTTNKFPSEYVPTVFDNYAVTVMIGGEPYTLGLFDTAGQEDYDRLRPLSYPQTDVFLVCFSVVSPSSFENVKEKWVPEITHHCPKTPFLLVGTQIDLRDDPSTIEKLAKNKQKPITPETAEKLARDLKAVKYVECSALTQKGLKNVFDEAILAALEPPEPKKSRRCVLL
For test [2] the target is unchanged. The test can be described thus: inhibition of fluorescent GTP binding to wildtype Cdc42 – biochemical, multiplex bead flow cytometry, Bodipy-FL-GTP, dose response (AID 1334;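 active = fitted half-maximal concentration within the tested range, moderate curve steepness, significant signal drop, and little compound fluorescence or bead-linkage interference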). Conditions: bead-based flow cytometry, Bodipy-FL-GTP binding to GST-Cdc42; at 100 µM (top of the series) unless noted.
The target in test [3] is GTPase HRas (Homo sapiens) (UniProt P01112). Kind of test: Ras wt fluorescent GTP loading blockade – biochemical, wildtype, multiplex bead flow cytometry, dose response (AID 1335;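 active = fitted half-maximal concentration within 10 nM to 100 µM, steepness 0.5 to 2, significant signal drop, low assay interference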). The conditions noted are these: bead-based flow cytometry, Bodipy-GTP binding to GST-Ras; at 100 µM (top of the series) unless noted. (A flow cytometer gives signals particle by particle.)
Sequence of GTPase HRas (Homo sapiens) (P01112 whole entry, looked up): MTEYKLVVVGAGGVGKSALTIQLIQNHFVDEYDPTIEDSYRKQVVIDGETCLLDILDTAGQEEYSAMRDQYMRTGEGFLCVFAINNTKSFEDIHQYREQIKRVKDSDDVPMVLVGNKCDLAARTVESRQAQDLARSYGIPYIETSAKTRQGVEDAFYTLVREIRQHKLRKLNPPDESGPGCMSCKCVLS
Test [4] relates to Ras-related protein Rab-7a (dog), GTP binding. Kind of test: blockers of fluorescent GTP binding to Rab7 – biochemical, wildtype, multiplex bead flow cytometry, dose response (AID 1336).
Test [5] has as its target Ras-related C3 botulinum toxin substrate 1 (Homo sapiens) (UniProt P63000). The test can be described thus: inhibition of wildtype Rac1 nucleotide loading – biochemical, multiplex bead flow cytometry, dose response (AID 1340;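 active = dose curve with midpoint inside tested range, moderate steepness, plateau gap beyond fit error, low compound glow and bead-link interference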). Conditions: GST-Rac1 beads, Bodipy-FL-GTP binding; at 100 µM (top of the series) unless noted.
In test [6] the target is GTPase HRas (Homo sapiens) (UniProt P01112). Kind of test: blockade of GTP loading onto mutant Ras – biochemical, activated mutant, multiplex bead flow cytometry, dose response (AID 1341;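 active = dose-response curve with midpoint inside the tested range, moderate steepness, significant amplitude and little compound fluorescence or bead-attachment interference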;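 also: GST-tagged constitutively activated Ras mutant immobilized on beads and multiplexed with other GTPases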).

For part of these data: Potency and affinity values are given separately. Activity calls are given as the source filed them. Unless noted, no rule for the calls is given here.

`COCCn1c(N)c(C(=O)Nc2sc3c(c2C(=O)OC)CCCC3)c2nc3ccccc3nc21`: the call in test [1], in test [4] and in test [6] was inactive. Besides, in test [2], the fluorescence, percent of control (lower = inhibition) is 52%. This compound displayed a GTP binding, percent of control in test [3] of 108%. Also, the GTP binding signal, raw median fluorescence (lower = inhibition) (MCF (arbitrary fluorescence units)) in test [5] was 120.

For the compound `CSc1nnc(C)c(/C=C/Nc2ccc(C)cc2)n1`, the call in test [1], in test [4] and in test [6] was inactive. The fluorescence, percent of control (lower = inhibition) in test [2] stood at 74.9%. For the same compound, the GTP binding, percent of control in test [3] worked out at 144%. This compound showed a GTP binding signal, raw median fluorescence (lower = inhibition) (MCF (arbitrary fluorescence units)) in test [5] of 155.

`Cc1ccccc1OCCn1cc(C(=O)O)c2c(C)cccc21`: the result in test [1], in test [4] and in test [6] was inactive. Besides, the fluorescence, percent of control (lower = inhibition) in test [2] came to 53%. Besides, the GTP binding, percent of control in test [3] worked out at 176%. Further, the GTP binding signal, raw median fluorescence (lower = inhibition) (MCF (arbitrary fluorescence units)) in test [5] was found to be 55.6.

As to `COc1ccc(N=C2S/C(=C\c3ccc(N4CCOCC4)o3)C(=O)N2CCc2c[nH]c3ccccc23)cc1`, the call in test [1], in test [4] and in test [6] was inactive. The fluorescence, percent of control (lower = inhibition) in test [2] was 133%. The compound also had a GTP binding, percent of control in test [3] of 212%. For the same compound, the GTP binding signal, raw median fluorescence (lower = inhibition) (MCF (arbitrary fluorescence units)) in test [5] is 210.

Regarding `O=C(Nc1cccc(Cl)c1)Nc1ccnc(-c2cccnc2)n1`, the call in test [1], in test [4] and in test [6] was inactive. Further, the fluorescence, percent of control (lower = inhibition) in test [2] amounted to 33.8%. The GTP binding, percent of control in test [3] worked out at 72.8%. This compound returned a GTP binding signal, raw median fluorescence (lower = inhibition) (MCF (arbitrary fluorescence units)) in test [5] of 155.

Turning to `O=C(O)/C=C/C(=O)Nc1cccnc1`, the outcome in test [1], in test [4] and in test [6] was inactive. The fluorescence, percent of control (lower = inhibition) in test [2] was found to be 50.8%. This compound gave a GTP binding, percent of control in test [3] of 64.4%. In test [5], this compound registered a GTP binding signal, raw median fluorescence (lower = inhibition) (MCF (arbitrary fluorescence units)) of 200.

Turning to `Nc1nc2c(c(=O)[nH]1)C(c1cccc3ccccc13)C1=C(N2)c2ccccc2C1=O` (stereo not given), the result in test [1], in test [4] and in test [6] was inactive. For the same compound, in test [2], the fluorescence, percent of control (lower = inhibition) is 31%. The GTP binding, percent of control in test [3] stood at 75.5%. The same compound displayed a GTP binding signal, raw median fluorescence (lower = inhibition) (MCF (arbitrary fluorescence units)) in test [5] of 204.

As to `C/C(=C1/SC(=S)N(CCC(=O)O)C1=O)c1ccc(O)cc1`, the outcome in test [1], in test [4] and in test [6] was inactive. Further, in test [2], the fluorescence, percent of control (lower = inhibition) is 29.5%. In addition, in test [3], the GTP binding, percent of control was 80.9%. In test [5], this compound gave a GTP binding signal, raw median fluorescence (lower = inhibition) (MCF (arbitrary fluorescence units)) of 254.

Consider `O=C(c1n[nH]c(=O)c2ccccc12)N1CCN(C2c3ccccc3-c3ccccc32)CC1`, for which the compound was classed as inactive in test [1], in test [4] and in test [6]. In addition, in test [2], the fluorescence, percent of control (lower = inhibition) worked out at 87%. In addition, in test [3], the GTP binding, percent of control was found to be 156%. Moreover, the GTP binding signal, raw median fluorescence (lower = inhibition) (MCF (arbitrary fluorescence units)) in test [5] was found to be 175.

On to `COc1ccccc1OCCn1cc(C(=O)O)c2ccccc21`, for which the outcome in test [1], in test [4] and in test [6] was inactive. The fluorescence, percent of control (lower = inhibition) in test [2] was determined as 102%. Besides, the GTP binding, percent of control in test [3] is 139%. In test [5], this compound returned a GTP binding signal, raw median fluorescence (lower = inhibition) (MCF (arbitrary fluorescence units)) of 87.3.

For the compound `Cc1cc(NS(=O)(=O)c2ccc(NC(=O)c3cc4c(=O)n5ccccc5nc4s3)cc2)nc(C)n1`, the compound was called inactive in test [1], in test [4] and in test [6]. For the same compound, the fluorescence, percent of control (lower = inhibition) in test [2] was 31.9%. For the same compound, the GTP binding, percent of control in test [3] is 77.5%. In test [5], this compound came in with a GTP binding signal, raw median fluorescence (lower = inhibition) (MCF (arbitrary fluorescence units)) of 166.

`Cc1nc2cccc(C)n2c(=O)c1Cl`: the outcome in test [1], in test [4] and in test [6] was inactive. For the same compound, in test [2], the fluorescence, percent of control (lower = inhibition) was 38.6%. In test [3], this compound gave a GTP binding, percent of control of 83.8%. Also, the GTP binding signal, raw median fluorescence (lower = inhibition) (MCF (arbitrary fluorescence units)) in test [5] came out at 255.

As for `COCCNC(=S)Nc1cc(OC)c(OC)cc1C#N`, the compound was classed as inactive in test [1], in test [4] and in test [6]. Besides, the fluorescence, percent of control (lower = inhibition) in test [2] came out at 40.8%. In test [3], this compound showed a GTP binding, percent of control of 74.7%. Also, in test [5], the GTP binding signal, raw median fluorescence (lower = inhibition) (MCF (arbitrary fluorescence units)) came out at 144.

With `Cc1n[nH]c(=S)c2nn(-c3ccccc3)c(C)c12`, the outcome in test [1], in test [4] and in test [6] was inactive. Besides, in test [2], the fluorescence, percent of control (lower = inhibition) is 47.4%. Besides, the GTP binding, percent of control in test [3] was determined as 63.6%. In test [5], this compound displayed a GTP binding signal, raw median fluorescence (lower = inhibition) (MCF (arbitrary fluorescence units)) of 188.

Take `Cc1ccc(COc2ccsc2C(=O)O)cc1`: the call in test [1], in test [4] and in test [6] was inactive. Further, the fluorescence, percent of control (lower = inhibition) in test [2] is 99.7%. The GTP binding, percent of control in test [3] worked out at 115%. Further, the GTP binding signal, raw median fluorescence (lower = inhibition) (MCF (arbitrary fluorescence units)) in test [5] was determined as 82.4.
